Measurements taken from PubChem BioAssay (EPA / NIEHS).
Active and inactive are the calls of the source. The calls were made as follows, unless noted: active = hit-call score of the fitted dose curve at least 0.9, where 1 is the maximum; inconclusive = response in the unintended direction; inactive = score below 0.9.

assay: STM_H9_CystineISnorm_perc: Stemina devTOX quickPredict H9 human embryonic stem cell (hESC)-based Assay for Cystine (CYSS) Metabolite Biomarker, Normalized (AID 2283713; active = hit-call score of the fitted dose curve at least 0.9, where 1 is the maximum; inactive = score below 0.9)
Outline: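 Undifferentiated H9 hESCs exposed 72 h, compound and media replaced every 24 h; final 24-h media analysed by UPLC-HRMS. Cystine normalized to C13 spike-in standard and median 0.1% DMSO control.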

Structure (SMILES)	AC50	outcome
O=C(c1ccc(O)cc1O)c1ccc(O)cc1O	18.5 µM (active)	
OB(O)O		inactive
CCOC(=O)C(C)Oc1ccc(Oc2cnc3cc(Cl)ccc3n2)cc1 (stereo not given)	9.92 µM (active)	
CCCN(CCC)c1c([N+](=O)[O-])cc(C(F)(F)F)c(N)c1[N+](=O)[O-]		inactive

assay: CEETOX_H295R_MTT_cell_viability: Viability Assessment in the CeeTox HT-H295R MTT Assay (AID 2283718; active = hit-call score of the fitted dose curve at least 0.9, where 1 is the maximum; inactive = score below 0.9)
Outline: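 H295R cells prestimulated 48 h with 10 uM forskolin, then exposed 48 h to test chemical (0.1% DMSO final). Viability by MTT (0.5 mg/ml, 4 h, 37 C), absorbance 570/650 nm; percent change versus DMSO, bidirectional fit.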

Structure (SMILES)	outcome
CCCN(CCC)C(=O)SCC	inactive
c1ccc2[nH]c(-c3cscn3)nc2c1	inactive
CCCCC(CC)CN1C(=O)C2C3C=CC(C3)C2C1=O (stereo not given)	inactive
CC(=O)[C@H]1CC[C@H]2[C@@H]3CCC4=CC(=O)CC[C@]4(C)[C@H]3CC[C@]12C	inactive
CCCCOCCOCCOCc1cc2c(cc1CCC)OCO2	inactive
CC1(C)C(C=C(Cl)Cl)C1C(=O)OCc1cccc(Oc2ccccc2)c1 (stereo not given)	inactive
c1ccc(Nc2ccccc2)cc1	inactive
C#C[C@]1(O)CC[C@H]2[C@@H]3CCC4=CC(=O)CC[C@@H]4[C@H]3CC[C@@]21CC	inactive
CC(=O)S[C@@H]1CC2=CC(=O)CC[C@]2(C)[C@H]2CC[C@@]3(C)[C@@H](CC[C@@]34CCC(=O)O4)[C@H]12	inactive
CCOC(=O)c1ccc(O)cc1	inactive

assay: Tanguay_ZF_120hpf_ActivityScore_legacy: (Legacy) Oregon State University Tanguay Lab 120 Hour Post-fertilization zebrafish Assay Score for Activity (AID 2283742);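 as to AC50: static exposure from 6 hpf until 120 hpf at 28 °C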
Outline: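 Tropical 5D wild-type zebrafish embryos, dechorionated with pronase at 4 hpf, were exposed singly from 6 hpf to 120 hpf statically at 28C in 0.64% DMSO. Malformations and mortality were scored as binary by brightfield, with the activity score combining 18 morphology components.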

Structure (SMILES)	outcome	AC50
CCCN(CCC)C(=O)SCC	inactive	
O=C(c1ccc(O)cc1O)c1ccc(O)cc1O	inactive	
CCCCCCC(C)OC(=O)COc1nc(F)c(Cl)c(N)c1Cl (stereo not given)	inactive	
c1ccc2[nH]c(-c3cscn3)nc2c1	inactive	
CCOC(=O)NCCOc1ccc(Oc2ccccc2)cc1	inactive	
CCCOC(=O)NCCCN(C)C	inactive	
CCCCC(CC)CN1C(=O)C2C3C=CC(C3)C2C1=O (stereo not given)	inactive	
O=C(c1ccccc1)C1CCCCC1	inactive	
CCN(CC)C(=O)c1cccc(C)c1	inactive	
OB(O)O	inactive	
O=C(O)c1ccccc1	inactive	
CC(=O)[C@H]1CC[C@H]2[C@@H]3CCC4=CC(=O)CC[C@]4(C)[C@H]3CC[C@]12C	inactive	
CCCCOCCOCCOCc1cc2c(cc1CCC)OCO2		4.35 µM (active)
CCCOC(=O)c1ccc(C(=O)OCCC)nc1		3.83 µM (active)
CCOC(=O)C(C)Oc1ccc(Oc2cnc3cc(Cl)ccc3n2)cc1 (stereo not given)	inactive	
c1ccc(Nc2ccccc2)cc1		30.3 µM (active)
C[C@]12CC[C@@H]3c4ccc(O)cc4C[C@@H](CCCCCCCCCS(=O)CCCC(F)(F)C(F)(F)F)[C@H]3[C@@H]1CC[C@@H]2O (stereo not given in full)	inactive	
CCC(C)OC(=O)N1CCCCC1CCO (stereo not given)	inactive	
C#C[C@]1(O)CC[C@H]2[C@@H]3CCC4=CC(=O)CC[C@@H]4[C@H]3CC[C@@]21CC	inactive	
CCOC(=O)C(C)Oc1ccc(Oc2nc3ccc(Cl)cc3o2)cc1 (stereo not given)	inactive	
COc1c(Cl)ccc(Cl)c1C(=O)O	inactive	
CCCN(CCC)c1c([N+](=O)[O-])cc(C(F)(F)F)c(N)c1[N+](=O)[O-]	inactive	
CC(=O)S[C@@H]1CC2=CC(=O)CC[C@]2(C)[C@H]2CC[C@@]3(C)[C@@H](CC[C@@]34CCC(=O)O4)[C@H]12	inactive	
CCOC(=O)COc1cc(-n2ncc(C(F)(F)F)c(C)c2=O)c(F)cc1Cl	inactive	
COCCO	inactive	
CCOC(=O)c1ccc(O)cc1	inactive	
